ERAP1 inh: ERAP1 (human) enzyme inhibition; AID 652197; Q9NZ08; inhibition, % at 10.7 µM; 340,000 compounds, 0.15% hits; recombinant ERAP1, Leu-AMC fluorescence, 60 min;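 active = mean replicate inhibition of at least 30%, or all replicates individually reaching that 30% level; inactive = mean below 30% and not every replicate reaching it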;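 note: 0% = neutral control wells and 100% = L-leucinethiol positive control wells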
Target sequence (Q9NZ08 whole entry, looked up): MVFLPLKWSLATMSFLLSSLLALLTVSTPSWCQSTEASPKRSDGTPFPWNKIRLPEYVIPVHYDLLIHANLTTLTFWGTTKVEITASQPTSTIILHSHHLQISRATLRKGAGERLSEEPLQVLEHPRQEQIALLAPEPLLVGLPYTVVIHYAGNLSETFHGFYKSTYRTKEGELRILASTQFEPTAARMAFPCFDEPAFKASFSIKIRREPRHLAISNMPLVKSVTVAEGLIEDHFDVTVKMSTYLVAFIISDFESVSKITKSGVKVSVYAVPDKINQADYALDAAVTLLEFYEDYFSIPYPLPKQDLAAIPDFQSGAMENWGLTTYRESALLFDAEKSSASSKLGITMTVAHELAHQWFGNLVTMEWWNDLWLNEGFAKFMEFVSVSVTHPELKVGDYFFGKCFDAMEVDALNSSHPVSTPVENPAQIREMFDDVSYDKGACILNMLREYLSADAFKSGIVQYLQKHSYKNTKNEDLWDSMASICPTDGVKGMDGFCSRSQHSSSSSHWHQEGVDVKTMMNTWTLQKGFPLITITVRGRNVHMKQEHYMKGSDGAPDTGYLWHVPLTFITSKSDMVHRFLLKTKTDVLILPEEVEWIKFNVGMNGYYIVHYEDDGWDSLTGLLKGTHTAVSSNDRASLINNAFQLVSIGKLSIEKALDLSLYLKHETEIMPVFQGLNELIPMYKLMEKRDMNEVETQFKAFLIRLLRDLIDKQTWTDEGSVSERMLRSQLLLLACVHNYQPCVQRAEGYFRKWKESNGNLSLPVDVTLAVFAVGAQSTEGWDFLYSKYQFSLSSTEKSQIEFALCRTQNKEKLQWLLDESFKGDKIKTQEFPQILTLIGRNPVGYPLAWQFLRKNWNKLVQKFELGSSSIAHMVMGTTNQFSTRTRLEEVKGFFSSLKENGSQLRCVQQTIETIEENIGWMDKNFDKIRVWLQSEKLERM
DENV2 CPE rescue: DENV2-induced cell death inhibition; 350,000 compounds, 1.7% hits; DENV2-infected cells, cytopathic effect rescue, plate reader; CPE inhibition, % at 9.99 µM; in the data active = CPE inhibition above about 20%, passing the limit was not always enough; inconclusive = no clear call, values can overlap the other calls; tested in BHK-21 cells;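 note: 0% = median of neutral control wells and 100% = median of positive control wells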
PDI inh: blocks human protein disulfide isomerase activity | P07237 | PDI insulin aggregation turbidity, A650, 90 min | inhibition, % at 10 µM | 350,000 compounds, 0.052% hits | AID 588391;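 active = mean inhibition across replicates of 30% or more, whatever share of single replicates reach that level; inconclusive = mean inhibition below 30% while every single replicate reaches 30%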
ERp5 block: ERp5 (human) disulfide isomerase inhibition; 350,000 compounds, 0.05% hits; Q15084; inhibition, % at 9.99 µM; ERp5 insulin aggregation, absorbance 650 nm, 90 min;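 active = mean replicate inhibition above about 25%, with every replicate also reaching it, limit read from the data, passing the limit was not always enough; inconclusive = only one of those two criteria met; inactive = neither criterion met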
AF4-AF9 inh: inhibitors of human MLL-AF4/AF9 interaction. P42568. 350,000 compounds, 0.47% hits. inhibition, % at 10 µM. AlphaScreen, biotin-AF4 peptide binding to FLAG-AF9. AID 651704;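 active = every replicate reaching a set inhibition limit, whatever the replicate mean, cut at about 25% in these data; inconclusive = mean inhibition reaches that limit but some replicates miss it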;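 note: 0% = plate neutral control median and 100% = total signal loss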
Active calls of the source: *; ? = inconclusive; nt = not tested or not shown. Hits are enriched below; roughly 1.8% of the tested compounds scored in any of these assays.

SMILES	ERAP1 inh	DENV2 CPE rescue	PDI inh	ERp5 block	AF4-AF9 inh
CNC[C@H]1OCCCC[C@H](C)Oc2ccc(NS(=O)(=O)c3cccs3)cc2C(=O)N([C@H](C)CO)C[C@@H]1C	1	-7	nt	2	-6
COC(=O)CCc1c[nH]c2ccc([N+](=O)[O-])cc12	5	-4	-9	0	2
Cc1ccc(-c2ccnc3c(Cl)c(C)nn23)cc1	7	8	8	2	51*
CC[n+]1c(C)sc2cc(OC)ccc21	30*	-3	5	2	-3
Cc1noc(C)c1NC(=O)N(C)C[C@@H]1Oc2c(NS(=O)(=O)c3cn(C)cn3)cccc2C(=O)N([C@@H](C)CO)C[C@H]1C	-2	-4	nt	0	-4
COc1ccc2c3c([nH]c2c1)[C@@H](CO)N(Cc1cc(F)ccc1F)CC31CN(C)C1	0	0	nt	-1	3
O=C(C1CC1)N1CC2(C1)[C@H](c1ccccc1)[C@H](CO)N2Cc1cncnc1	2	0	nt	-4	-1
Cc1[nH]c2ccccc2c1/C=N/Nc1ccccn1	4	6	nt	3	26*
Cc1cc(C)cc(NC(=O)CSc2nc(N)c(NC(=O)c3ccc(Br)o3)c(=O)[nH]2)c1	4	-9	2	0	0
CCN1CCC(N2CCN(c3ccc(F)cc3)CC2)CC1	-1	28*	-7	1	0
C=CCn1c(C)csc1=Nc1ccc(C(C)=O)cc1	10	nt	2	-11	4
CS(=O)(=O)Nc1ccc2c(c1)[C@@H]1C[C@H](CC(=O)NCc3cccnc3)O[C@@H](CO)[C@@H]1O2	0	-1	nt	-4	-2
S=C(NCCCN1CCOCC1)N1CCN(c2nc(-c3ccc(Cl)cc3)cs2)CC1	-1	?	-5	0	33*
O=C(C1CC1)N1[C@@H](CO)[C@@H]2c3ccccc3NC[C@@H]21	4	95*	nt	-1	-1
Oc1ccc(NC(=S)Nc2ccc(F)cc2)cc1	3	-5	0	2	-1
O=C(c1cccc(F)c1)N1CC2(C1)[C@@H](c1ccccc1)[C@@H](CO)N2C(=O)C1CCCC1	0	78*	nt	-3	-3
C[C@@H]1CN([C@H](C)CO)C(=O)c2cc(NC(=O)Nc3ccc(C(F)(F)F)cc3)ccc2O[C@@H]1CN(C)Cc1ccccc1	0	83*	nt	-8	0
Cc1ccc([C@H]2C[C@H](n3cc(COC(=O)c4ccccc4)nn3)[C@@H](O)CN2C(=O)C2CCCCC2)cc1	-2	52*	4	-6	-2
C[C@@H]1CN([C@H](C)CO)C(=O)Cc2cc(NC(=O)Nc3cccc4ccccc34)ccc2O[C@@H]1CN(C)C(=O)Nc1ccc2c(c1)OCO2	-2	0	nt	-3	1
C[C@H]1CN([C@@H](C)CO)C(=O)c2cc(NC(=O)Nc3cccc4ccccc34)ccc2O[C@@H]1CN(C)C(=O)Nc1ccc2c(c1)OCO2	-3	23*	nt	-9	-2
CC(C)NC(=O)N1CC2(C1)[C@H](c1ccccc1)[C@H](CO)N2CCC(F)(F)F	1	-8	nt	2	0
CN1CCN(C(=O)C[C@H]2CC[C@@H]3[C@H](COC[C@@H](O)CN3Cc3ccc4c(c3)OCO4)O2)CC1	1	4	nt	0	-3
CO[C@@H]1CN(C)C(=O)c2cc(NC(=O)Nc3cccc(Cl)c3)ccc2OC[C@H](C)NC[C@H]1C	0	-3	nt	0	3
Cc1ccc([C@@H]2CC=C(C(=O)O)[C@H](c3ccc(Br)cc3)N2S(=O)(=O)c2ccccc2C)cc1	nt	28*	9	2	-3
O=C1C=C(c2cccc(Br)c2)C[C@@H](c2ccc(Cl)cc2)C1	-2	32*	7	-3	2
SMILES	ERAP1 inh	DENV2 CPE rescue	PDI inh	ERp5 block	AF4-AF9 inh
COC(=O)[C@H]1[C@H](CO)[C@H]2Cn3c(ccc(-c4ccncc4)c3=O)[C@H]2N1CC1CCCCC1	2	-4	nt	1	1
C[C@H]1CCCCO[C@H](CN(C)Cc2ccc3c(c2)OCO3)[C@@H](C)CN([C@@H](C)CO)C(=O)c2cc(NC(=O)C3CCCCC3)ccc2O1	-1	2	nt	-3	4
Nc1nc(SCC(=O)Nc2ccc([N+](=O)[O-])cc2)[nH]c(=O)c1NC(=O)c1ccc(Br)o1	2	20*	-5	2	0
Cc1ccc(S(=O)(=O)Nc2ccc3c(c2)CC(=O)N([C@@H](C)CO)C[C@@H](C)[C@H](CN(C)Cc2ccc(Cl)c(Cl)c2)O3)cc1	-1	19	nt	-1	0
CCN(CC)CCNC(=O)c1ccc(NC(=O)Cc2ccc(OC)c(S(=O)(=O)N3CCOCC3)c2)cc1	-2	40*	4	-2	7
N#Cc1nc(COc2ccccc2Cl)oc1N1CCCC1	-4	6	-2	-2	26*
Cc1ccc(S(=O)(=O)Nc2ccc3c(c2)C(=O)N([C@H](C)CO)C[C@H](C)[C@@H](CN(C)S(C)(=O)=O)OCCCC[C@@H](C)O3)cc1	-1	20	nt	0	5
C[C@H](CO)N1C[C@H](C)[C@@H](CN(C)C(=O)Nc2cccc3ccccc23)Oc2c(NS(=O)(=O)c3ccc(F)cc3)cccc2C1=O	-1	3	nt	16	2
O=S(=O)(c1ccc(=S)[nH]c1)N1CCCCC1	0	2	0	-2	-1
CN(CC(=O)Nc1cccc(F)c1)C(=O)CSc1nc2ccccc2s1	1	61*	0	-3	1
Cc1ccc(-n2cc(CN3CCNC(=O)CC3)c(-c3cccc(C)c3)n2)cc1	5	-4	2	-2	7
O=C([C@H]1[C@H](CO)[C@H]2Cn3c(cccc3=O)[C@@H]1N2Cc1ccccc1)N1CCCCC1	4	0	nt	2	0
COc1cccc(CN2CC3(CN(Cc4ccccn4)C3)c3c([nH]c4cc(OC)ccc34)[C@H]2CO)c1	-4	?	nt	5	1
O=C(NCC[C@H]1CC[C@@H](NC(=O)c2cccnc2)[C@H](CO)O1)Nc1ccc(F)cc1	0	21*	nt	-8	11
O=C(C[C@@H]1CC[C@H]2[C@@H](COC[C@@H](O)CN2Cc2ccncc2)O1)NCc1ccccc1Cl	-3	4	nt	0	-3
